In PubChem BioAssay AID485317 (Broad Institute, 2010):
The campaign covered roughly 290,000 compounds. About 11,000 (3.8%) were called active. This is one part of a sample in which actives are shown more often than they occur.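 The calls were made as follows: active = mean replicate inhibition above about 79%, with every replicate also reaching it (limit read from the data); inconclusive = only one of the two criteria met; inactive = mean below limit and not every replicate reaching it.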

What follows are compounds tested against FAD-linked sulfhydryl oxidase ALR (Homo sapiens) (UniProt P55789) (assay: ALR-catalysed DTT oxidation blockers – biochemical, H2O2 detection, HRP-luminol luminescence, single point, primary screen (AID 485317)). Conditions: purified ALR, stronger effect = higher value, concentration not given here.
Chain of FAD-linked sulfhydryl oxidase ALR (Homo sapiens) (P55789 whole entry, looked up): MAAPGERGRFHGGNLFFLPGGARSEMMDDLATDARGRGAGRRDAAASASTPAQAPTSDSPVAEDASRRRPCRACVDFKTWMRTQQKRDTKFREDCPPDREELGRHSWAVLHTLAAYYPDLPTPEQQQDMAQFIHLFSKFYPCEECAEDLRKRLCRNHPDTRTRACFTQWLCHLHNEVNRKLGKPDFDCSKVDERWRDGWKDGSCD

Structure (SMILES)	inhibition
COc1ccccc1N1CCC(N2CCN(CC(C)(C)C)C(CCO)C2)CC1 (centres undefined)	21.8% (inactive)
CSCC[C@H](NC(=O)N1CCn2c1nc1ccccc12)C(=O)NCc1ccc2c(c1)OCO2	-4.75% (inactive)
COc1cc(C(=O)N(C)Cc2cccc(OC)c2OC)ccc1OCC(=O)Nc1cccc(C(F)(F)F)c1	-114% (inactive)
O=C(CNC(=O)c1ccco1)NNC(=O)c1ccc(Br)cc1	-12.3% (inactive)
Cc1cccc(N=C2NC(=O)/C(=C/c3cn(C)c4ccccc34)S2)c1	-1.56% (inactive)
COc1ccc(-c2ccc(CCC(=O)O)n2NC(=O)c2ccc(C(C)(C)C)cc2)cc1	98.4% (active)
COc1ccc(C)cc1NC(=O)c1cc(-c2ccccc2)nc2c1cnn2C(C)C	-1.17% (inactive)
O=C(COC(=O)/C=C/c1cccc(Cl)c1)NCc1cccs1	-15.2% (inactive)
COc1ccc(-c2nc(CS(=O)(=O)CC(=O)NCc3cccc(Br)c3)c(C)o2)cc1	22.1% (inactive)
COc1ccccc1N(CC(=O)Nc1ccc(C)cc1Cl)S(=O)(=O)c1cccs1	-3.47% (inactive)
CSc1ccc(/C=C2\NC(=O)NC2=O)cc1	4.58% (inactive)
C=CC[C@@H](CC(=O)N[C@H](CO)Cc1ccccc1)C(=O)N[C@@H](COC(=O)[C@@H](CC=C)Cc1ccc(F)cc1)Cc1c[nH]c2ccccc12	10.3% (inactive)
Cc1csc(NC(=O)CSc2ccc(-c3ccc(F)cc3)nn2)n1	-12.2% (inactive)
CC(C)(C)OC(=O)C[C@H]1C/C=C\C[C@@H](CC(=O)N[C@H](CO)Cc2ccccc2)C(=O)NC[C@@H](c2ccccc2)OC1=O	-2.76% (inactive)
Cn1cc(Cl)c(C(=O)NNC(=S)Nc2cccc(Cl)c2)n1	89.2% (active)
Cc1occc1C(=O)Nc1cccc(S(=O)(=O)N2CCOCC2)c1	-1.99% (inactive)
Cc1cc(C)c(/C=C2\C(=O)Nc3ccccc32)[nH]1	98.9% (active)
Cc1ccc(Br)c(NS(=O)(=O)c2cccc(C(=O)N3CCNC(=O)C3)c2)c1	-0.146% (inactive)
CCCC(CNC(=O)COC(=O)C1=NNC(=O)CC1)c1ccc(Cl)cc1Cl (centres undefined)	0.0724% (inactive)
CCOc1cc(/C=N/NC(=O)c2cc(-c3ccccc3)nc3ccccc23)ccc1O	12.6% (inactive)
CN(C)CCn1c2c(c(SCC(=O)Nc3ccccc3C(F)(F)F)nc1=O)CCCC2	0.246% (inactive)
CCC(C)NC(=O)c1ccc(NC(=O)CC2SC(N3CCCCC3)=NC2=O)cc1 (centres undefined)	-5.35% (inactive)
COc1ccc(CNC(=O)COC(=O)c2ccc(C)c(S(=O)(=O)N3CCOCC3)c2)cc1OC	-7.49% (inactive)
O=C1c2ccccc2C(=O)N1CCC#Cc1ccc2cc(C3(O)CCCCC3)oc(=O)c2c1	-19.8% (inactive)
C=C1CCC(N(O)c2cc(C)on2)C(=C)CCC2C1CC2(C)C (centres undefined)	4.12% (inactive)
CCOC(=O)c1ccc(-n2c(CCC(=O)O)ccc2-c2ccccc2)cc1	6.43% (inactive)
CCCCCCSc1ccc([C@@H]2[C@H]3C(=O)N(CC)C(=O)[C@H]3[C@]3(C(=O)OC)CCCCN23)cc1	3.32% (inactive)

Structure (SMILES)	inhibition
CCCN(C(=O)c1nc2nccc(C)n2n1)c1c(N)n(Cc2ccccc2)c(=O)[nH]c1=O	1.52% (inactive)
O=C(NCC1CCCO1)c1cc(-c2ccccc2)nc2ccccc12 (centres undefined)	-3.93% (inactive)
O=C(O)c1ccccc1NC(=O)c1ccccc1-c1ccccc1C(=O)O	-5.64% (inactive)
O=C(CCNC(=O)c1ccc(Br)cc1)Nc1cccc(S(=O)(=O)N2CCCCC2)c1	-14.1% (inactive)
CC1CCN(C(=O)c2ccc(CSc3ccc(Cl)cc3)cc2)CC1	-6.8% (inactive)
CCOc1cc(/C=C(\C#N)c2nc(-c3cccs3)c(NC(C)=O)s2)ccc1O	-22.4% (inactive)
CCCS(=O)(=O)Nc1ccc(-c2cn3c(n2)SCC3)cc1	4.68% (inactive)
O=C(/C=C\c1cn(-c2ccccc2)nc1-c1cccs1)N1CCOCC1	-5.03% (inactive)
CC(OC(=O)c1ccc2noc(-c3ccccc3)c2c1)C(N)=O (centres undefined)	2.68% (inactive)
COc1cc(/C=C/C(=O)OCC(=O)NCCCc2ccccc2)ccc1O	92.7% (active)
CCOC(=O)c1sc2nc(C)[nH]c(=O)c2c1C	-7.28% (inactive)
N#Cc1ccc(OCC(=O)NC(=O)NC2CCS(=O)(=O)C2)cc1 (centres undefined)	-0.0725% (inactive)
Oc1ccccc1C1=NN(c2ccccc2)C(c2ccccc2)C1 (centres undefined)	47.4% (inactive)
COCCNC(=S)N(Cc1cccnc1)Cc1ccc(OC)c(OC)c1	-1.92% (inactive)
Clc1ccccc1CSc1nnc(-c2ccco2)c(-c2ccco2)n1	100% (active)
CC(C)CCNc1nc(N2CCCC2)c2c(c1C#N)CCN(C)C2	89.2% (active)
O=C(NC(=S)Nc1ccc(NC(=O)c2cccs2)cc1)c1ccc([N+](=O)[O-])cc1	-3.61% (inactive)
CC1CC(=NNC(=O)C2COc3ccccc3O2)CC(C)(C)C1 (centres undefined)	14.3% (inactive)
O=C(NCc1ccccc1Cl)C(=O)NCC1CCCN1S(=O)(=O)c1cccs1 (centres undefined)	-7.66% (inactive)
Cc1ccc(S(=O)(=O)CC(=O)Nc2nnc(C)s2)cc1	-1.7% (inactive)
CCN(CC)c1ccc(/C=N/Nc2nc(C)cc(=O)[nH]2)cc1	99.1% (active)
COc1ccc(-c2cc(C(=O)N/N=C/c3cccnc3)c3ccccc3n2)c(OC)c1	0.831% (inactive)
CCN(CC)c1ccc2c(Nc3ccccc3)c(C=O)c(=O)oc2c1	1.6% (inactive)
CCOc1cc(/C=C2\SC(N3CCCC(C)C3)=NC2=O)ccc1O (centres undefined)	98% (active)
CCCCN(C(=O)CSCC(=O)Nc1ccc(OC)cc1)c1c(N)n(CCC)c(=O)[nH]c1=O	2.82% (inactive)
O=C1C=C(c2cc(C(F)(F)F)cc(C(F)(F)F)c2)C[C@@H](c2ccc3c(c2)OCO3)C1	-3.13% (inactive)
Cn1c(SCC(=O)Nc2ccc(N3CCOCC3)cc2)nnc1C(F)(F)F	93.8% (active)
